Among the data in PubChem BioAssay (NCI) are growth values, retold here.

Some test systems named below: SK-MEL-2 melanoma; EKVX NSCLC; SN12C renal; UO-31 renal; TK-10 renal; ACHN renal; CAKI-1 renal; A498 renal; CCRF-CEM leukemia; MOLT-4 leukemia; SR leukemia; RPMI-8226 leukemia; OVCAR-8 ovarian; OVCAR-5 ovarian; OVCAR-4 ovarian; SK-OV-3 ovarian; IGROV1 ovarian; OVCAR-3 ovarian; HS 578T breast; NCI/ADR-RES ovarian.
Assay in all cases: NCI-60 one-dose screen, 48 h (100 = growth as untreated, 0 = no growth, -100 = all killed)
Common to all, as to settings: 10 µM unless noted

Compounds without any hit were thinned out: in the full panel of roughly 83,000, 20% have a hit.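 How to read the values: 0–100, growth inhibition (40 = 60% inhibited); 0, no net growth; -100 to 0, cell death (-40 = 40% of starting cells died; -100 = all dead).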 Values without a mark were called inactive. Calls of active or inactive are those of the source. How the source made its calls: active means growth percent below 10; inactive means the rest.

Consider `C=C1C(=O)O[C@H]2[C@H]1CC/C(COC(=O)NCc1ccc(Cn3c(=O)sn(-c4ccc(C#N)cc4)c3=O)cc1)=C\CC[C@@]1(C)O[C@@H]21`, for which the growth is 84.8% with SK-MEL-2 melanoma; 92.2% in the experiment on EKVX NSCLC; 50.3% with SN12C renal; 75.9% in the experiment with UO-31 renal; 48.9% in the experiment with TK-10 renal; 79.5% in the experiment with ACHN renal. The growth was 58.4% in the experiment with CAKI-1 renal; 120% in the experiment with A498 renal; 3.9% (active) in the experiment with CCRF-CEM leukemia; 30% in the experiment with MOLT-4 leukemia; 55% in the experiment with SR leukemia; 6.41% (active) in the experiment with RPMI-8226 leukemia. Further, the growth is 74.1% in the experiment on OVCAR-8 ovarian; 86% in the experiment on OVCAR-5 ovarian; 46.5% in the experiment on OVCAR-4 ovarian; 93.1% with SK-OV-3 ovarian; 57.8% in the experiment on IGROV1 ovarian; -39.5% (active) in the experiment with OVCAR-3 ovarian. Besides, the growth with HS 578T breast was 99.4%; in the experiment with NCI/ADR-RES ovarian it was 103%.
For the compound `O=C1c2ccccc2C(=O)c2c1cc1c(c2[N+](=O)[O-])OCO1`, the growth in the experiment on SK-MEL-2 melanoma was -30.8% (active); in the experiment on EKVX NSCLC it was 22.9%; in the experiment on SN12C renal it was 13.9%; in the experiment on UO-31 renal it was -3.07% (active); in the experiment on TK-10 renal it was -14.8% (active); in the experiment with ACHN renal, -18.6% (active). For the same compound, the growth in the experiment with CAKI-1 renal was 2.82% (active); in the experiment with A498 renal, -44.9% (active); in the experiment on CCRF-CEM leukemia it was 22.9%; with MOLT-4 leukemia, 28.7%; in the experiment on SR leukemia it was 14.6%; in the experiment with RPMI-8226 leukemia it was 7.28% (active). Also, the growth was 14.4% with OVCAR-8 ovarian; 9.69% (active) in the experiment with OVCAR-5 ovarian; -14.7% (active) in the experiment on SK-OV-3 ovarian; 5.43% (active) with IGROV1 ovarian; -20.9% (active) with OVCAR-3 ovarian; 6.81% (active) in the experiment on HS 578T breast. Moreover, in the experiment on NCI/ADR-RES ovarian, the growth was -11.7% (active).
Turning to `CCCCC#Cc1c(I)n(C)c(=O)[nH]c1=O`, the growth with SK-MEL-2 melanoma is 63.2%; with EKVX NSCLC it was 52.9%; in the experiment with SN12C renal it was 39.4%; in the experiment on UO-31 renal it was -78% (active); in the experiment with TK-10 renal, 50%; in the experiment on ACHN renal, -75.7% (active). In addition, the growth was -54.2% (active) in the experiment with CAKI-1 renal; 94.2% in the experiment on A498 renal; -51.4% (active) in the experiment on CCRF-CEM leukemia; -61.1% (active) with MOLT-4 leukemia; -35.9% (active) with SR leukemia; 19.2% with RPMI-8226 leukemia. Besides, the growth is -12.4% (active) with OVCAR-8 ovarian; 80.2% with OVCAR-5 ovarian; -80.2% (active) in the experiment on OVCAR-4 ovarian; 95.5% in the experiment on SK-OV-3 ovarian; -92.5% (active) in the experiment with IGROV1 ovarian; -90.7% (active) in the experiment with OVCAR-3 ovarian. Further, the values for the growth with HS 578T breast and in the experiment on NCI/ADR-RES ovarian were -6.87% (active) and 85.7%, respectively.
For `O=C(/C=C/c1ccc(Oc2ccc(Br)cc2)cc1)c1ccc(Br)cc1`, the growth in the experiment with SK-MEL-2 melanoma was 96.5%; with EKVX NSCLC, 103%; in the experiment on SN12C renal, 97.2%; with UO-31 renal, 78.8%; in the experiment with TK-10 renal, 95.2%; with ACHN renal, 102%. In addition, the growth with CAKI-1 renal is 93.5%; in the experiment on A498 renal, 73.6%; in the experiment on CCRF-CEM leukemia, 91.9%; in the experiment with MOLT-4 leukemia, 90.5%; with SR leukemia, 85.7%; in the experiment on RPMI-8226 leukemia it was 83.5%. Besides, the growth with OVCAR-8 ovarian is 94.7%; with OVCAR-5 ovarian, 110%; with OVCAR-4 ovarian it was 95%; in the experiment with SK-OV-3 ovarian it was 108%; with IGROV1 ovarian it was 99%; with OVCAR-3 ovarian, 102%. Further, the growth in the experiment on HS 578T breast is 102%; with NCI/ADR-RES ovarian it was 98.1%.
As to `CCN1CCN(CC(=O)Nc2nc3ccc(NCc4ccc(F)cc4)cc3s2)CC1`, the growth in the experiment on SK-MEL-2 melanoma was 106%; in the experiment with EKVX NSCLC, 86.6%; in the experiment on SN12C renal, 88.5%; in the experiment with UO-31 renal, 75.6%; in the experiment with TK-10 renal, 105%; in the experiment with ACHN renal, 94.7%. Further, the growth is 89.9% in the experiment with CAKI-1 renal; 95.2% in the experiment on A498 renal; 87% with CCRF-CEM leukemia; 84.8% with MOLT-4 leukemia; 80.2% in the experiment with SR leukemia; 77.3% with RPMI-8226 leukemia. The growth is 95.6% in the experiment with OVCAR-8 ovarian; 94.8% in the experiment on OVCAR-5 ovarian; 84% in the experiment with OVCAR-4 ovarian; 105% in the experiment on SK-OV-3 ovarian; 103% in the experiment on IGROV1 ovarian; 99.4% in the experiment with OVCAR-3 ovarian. Further, the values for the growth with HS 578T breast and in the experiment on NCI/ADR-RES ovarian were 92.9% and 92.2%, respectively.
As for `CN(Cc1cc(Br)cc(Br)c1O)Cc1cc(Br)cc(Br)c1O`, the growth was 51% with SK-MEL-2 melanoma; 54.8% with EKVX NSCLC; 45.1% with SN12C renal; 23.4% with UO-31 renal; 40.6% in the experiment on TK-10 renal; 31.4% in the experiment with ACHN renal. Further, the growth is 24.6% in the experiment on CAKI-1 renal; 66.5% in the experiment with A498 renal; 18.2% in the experiment with CCRF-CEM leukemia; 21.5% in the experiment on MOLT-4 leukemia; 33.8% with SR leukemia; 27.6% in the experiment on RPMI-8226 leukemia. Further, the growth with OVCAR-8 ovarian is 16.6%; in the experiment on OVCAR-5 ovarian it was 68.9%; in the experiment on OVCAR-4 ovarian, 15.7%; in the experiment on SK-OV-3 ovarian, 56.4%; with IGROV1 ovarian, 29.9%; in the experiment with OVCAR-3 ovarian, 4.97% (active). The growth was 58.9% in the experiment with HS 578T breast and 9.38% (active) with NCI/ADR-RES ovarian.
As to `CC1(C)OB(O)c2cc(-c3nc4ccc5[nH]ncc5c4c4c3CCCC4)ccc21`, the growth with SK-MEL-2 melanoma was 59.3%; in the experiment with EKVX NSCLC, 71.8%; in the experiment on SN12C renal it was 51.2%; in the experiment with UO-31 renal it was 34.4%; with TK-10 renal it was 73.4%; with ACHN renal, 21.1%. Moreover, the growth with CAKI-1 renal was 20.8%; in the experiment on A498 renal, 21.9%; in the experiment on CCRF-CEM leukemia, 50.2%; in the experiment with MOLT-4 leukemia it was 30.7%; with SR leukemia, 24.5%; in the experiment on RPMI-8226 leukemia it was 28.1%. Also, the growth in the experiment with OVCAR-8 ovarian was 46.3%; in the experiment with OVCAR-5 ovarian it was 105%; with OVCAR-4 ovarian, 67.1%; in the experiment with SK-OV-3 ovarian, 33.1%; with IGROV1 ovarian, 38.7%; in the experiment on OVCAR-3 ovarian it was 94.6%. Further, the figures for the growth in the experiment on HS 578T breast and in the experiment on NCI/ADR-RES ovarian were 68.7% and 61.8%, respectively.
Turning to `CCN1CCN(c2cc(C)nc(N(CCNc3ccnc4cc(Cl)ccc34)Cc3ccc4c(c3)OCO4)n2)CC1`, the growth in the experiment with SK-MEL-2 melanoma was -82.8% (active); in the experiment with EKVX NSCLC, 22.2%; with SN12C renal, 74.4%; in the experiment with UO-31 renal, -30.6% (active); in the experiment on TK-10 renal it was -48% (active); in the experiment on ACHN renal, 0.724% (active). The growth in the experiment with CAKI-1 renal was 53.6%; with A498 renal, -1.76% (active); in the experiment on CCRF-CEM leukemia, -18.5% (active); with MOLT-4 leukemia it was -34.1% (active); in the experiment on SR leukemia, -44.9% (active); in the experiment with RPMI-8226 leukemia, -19.3% (active). Besides, the growth in the experiment with OVCAR-8 ovarian is 3.09% (active); in the experiment with OVCAR-5 ovarian, 40.5%; in the experiment with SK-OV-3 ovarian, -16.2% (active); in the experiment with IGROV1 ovarian, 10.2%; in the experiment on OVCAR-3 ovarian, -55.8% (active); in the experiment with HS 578T breast it was 30%. For the same compound, the growth with NCI/ADR-RES ovarian is -13.9% (active).
